Source: the supplement of paper PMC6555819

Assays:
Test in all cases: PBM binding z-score (relative to random genomic background probes); higher = stronger binding; sequences stand for … in GC…GCGATTGACAGCGTAGAATGAAGG
[1] = system: FXR:RXRa (NR concentration 270 nM, RXRa partner concentration 90 nM)
Summary of the method: (§1)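 Random background probes are the reference for binding z-scores. These scores derive from regression-normalized fluorescence on custom Agilent 4×180K protein-binding microarrays incubated 1 h with ligand-free nuclear receptor dimers. Binding was detected with antibodies against each partner (one per run).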

[2] = system: LXRa:RXRa (NR concentration 270 nM, RXRa partner concentration 90 nM)
Summary of the method: as §1

[3] = system: LXRa homodimer (NR concentration 270 nM)
Summary of the method: as §1

[4] = system: LXRb:RXRa (NR concentration 270 nM, RXRa partner concentration 90 nM)
Summary of the method: as §1

[5] = system: LXRb homodimer (NR concentration 270 nM)
Summary of the method: as §1

[6] = system: PPARa:RXRa (NR concentration 270 nM, RXRa partner concentration 90 nM)
Summary of the method: as §1

[7] = system: PPARg:RXRa (NR concentration 180 nM, RXRa partner concentration 90 nM)
Summary of the method: as §1

[8] = system: PPARg:RXRa 270nM:90nM, anti-RXR (NR concentration 270 nM, RXRa partner concentration 90 nM)
Summary of the method: as §1

[9] = system: PPARg:RXRa 30nM:10nM, anti-RXR (NR concentration 30 nM, RXRa partner concentration 10 nM)
Summary of the method: as §1

[10] = system: PPARg:RXRa 90nM:30nM, anti-RXR (NR concentration 90 nM, RXRa partner concentration 30 nM)
Summary of the method: as §1

[11] = system: PPARg:RXRa DBDmut IVT, anti-RXR (DBD mutation: RXRa K156A/R161A, NR concentration 270 nM, RXRa partner concentration 90 nM)
Summary of the method: as §1

[12] = system: PPARg:RXRa IVT, anti-PPARg (NR concentration 270 nM, RXRa partner concentration 90 nM)
Summary of the method: as §1

[13] = system: PPARg DBDmut:RXRa IVT, anti-PPARg (DBD mutation: PPARg1 K132A/R137A, NR concentration 270 nM, RXRa partner concentration 90 nM)
Summary of the method: as §1

[14] = system: PPARg DBDmut IVT, anti-PPARg (DBD mutation: PPARg1 K132A/R137A, NR concentration 270 nM)
Summary of the method: as §1

[15] = system: PPARg homodimer (NR concentration 180 nM)
Summary of the method: as §1

[16] = system: PXR:RXRa (NR concentration 270 nM, RXRa partner concentration 90 nM)
Summary of the method: as §1

[17] = system: PXR homodimer (NR concentration 270 nM)
Summary of the method: as §1

[18] = system: RARa:RXR (NR concentration 270 nM, RXRa partner concentration 90 nM)
Summary of the method: as §1

[19] = system: RARa homodimer (NR concentration 270 nM)
Summary of the method: as §1

[20] = system: RARb:RXRa (NR concentration 270 nM, RXRa partner concentration 90 nM)
Summary of the method: as §1

Sequence	PBM binding z-score [1]	PBM binding z-score [2]	PBM binding z-score [3]	PBM binding z-score [4]	PBM binding z-score [5]	PBM binding z-score [6]	PBM binding z-score [7]	PBM binding z-score [8]	PBM binding z-score [9]	PBM binding z-score [10]	PBM binding z-score [11]	PBM binding z-score [12]	PBM binding z-score [13]	PBM binding z-score [14]	PBM binding z-score [15]	PBM binding z-score [16]	PBM binding z-score [17]	PBM binding z-score [18]	PBM binding z-score [19]	PBM binding z-score [20]
TGAATGAGGTTATAAGACCAGGGAACGTTGCAAA	1.42	1.55	-0.275	0.883	-0.347	2.44	1.25	1.65	0.679	1.33	1.18	1.75	0.985	0.561	0.257	0.794	-0.0148	1.33	0.0796	1.29
TAGCCTAGGTCATTGGGCCAGTAAAGTACGCATC	4.37	3.38	0.448	2.29	0.0341	4	3.28	3.76	1.14	2.4	2.98	3.93	-0.798	-0.582	0.663	1.55	-0.454	2.08	0.18	3.63
CATACAGGGTCAGCTGGGCCAGAGTAGGGACGGC	4.32	3.28	-0.0929	2.08	0.0372	4.46	2.85	3.35	0.594	2.16	1.23	2.66	0.246	0.292	1.52	2.22	-0.145	2.81	0.258	4.08
TGAATGAGGTTAAAGATCAGGCAACGTGGCGTCG	2.94	2.82	-0.471	1.4	0.134	4.85	5.51	6.49	5.01	6.3	2.24	3.79	0.599	0.0672	0.811	1.83	0.118	2.92	-0.39	2.02
AGTCAAAGTTTACTAGGTAACGTAAGATTCAGCT	-0.0676	0.666	0.138	0.287	0.0239	2.28	3.46	3.72	1.13	2.53	3.45	4.76	0.895	0.737	0.729	0.455	0.255	0.426	0.29	1.81
ATCGAAAGGTCGTGAGGTGAGAATACAGAAAGGC	5.69	4.09	0.3	3.37	0.293	5.61	4.61	4.58	1.99	3.09	0.36	2.7	1.67	0.86	1.7	3.16	0.322	4.19	0.587	4.13
GCTTACGGGTCAAGGGTTATAGCATGAATAGAAT	7	4.33	-0.0628	4.68	0.59	6.34	9.43	7.41	6.16	8.05	3.76	5.31	1.91	1.82	3.12	4.69	0.12	7.06	0.958	4.27
AGAGCGAGGGCAATGAGTTGATAGCACGGGTGGC	-0.116	-0.109	-0.331	-0.283	-0.845	0.406	0.562	-0.152	-0.57	-0.736	0.771	0.253	0.00949	-1.18	-0.656	1.38	4.01	0.0108	-1	2.13
GCTAGTTGGTCAGTAAAAGGTCAAACACCGGTCG	3.88	5.14	6.12	4.91	1.54	4.71	2.68	4.45	2.84	4.37	1.17	2.62	-0.0315	0.251	4.94	5.21	1.94	6.29	1.53	4.13
CGTCCAAGGTCAGCAGGTCAGTTAAAGCGACGTG	6.18	4.17	0.53	3.54	-0.0511	4.97	4.14	4.73	1.44	3.28	3.4	3.71	-0.851	-0.676	3.29	3.76	0.476	4.7	1.05	5.53
CCTTACGGGTCACTCCAGGTTAAAGCATCGGAGT	5.18	7.96	2.58	5.93	0.173	4.59	3.59	4.06	1.02	2.86	2.31	3.73	-0.0185	-0.224	2.3	5.3	0.114	4.1	0.271	3.67
TCTGCTAGGTCAGTTGGTCTGCTAACGAGCTGCC	0.643	0.261	-0.897	-0.119	0.334	0.9	-0.466	1.02	0.751	1.14	2.62	2.53	0.337	-0.177	-0.432	-0.155	-1.02	0.136	-1.16	3.25
GCTATTAGTTGAATGGGCAACCGAATGATTCTCG	-0.277	-0.309	-0.219	-0.351	-0.317	-0.737	0.129	-0.166	-0.146	0.0794	0.75	-0.332	-0.684	0.178	-0.436	-0.587	-0.28	-0.707	0.153	-0.226
TCGAGTAGCTTAGGGGCATTCAGAATGGCGTCGA	-0.301	-0.0309	-0.497	0.0994	-1.06	0.246	-0.362	0.211	0.569	0.263	0.336	-0.404	-0.673	-0.923	-0.986	0.0972	-0.797	0.217	-1.45	0.238
CGTCCAAGGTGATAGGAGGTCAGTGAAGACAGAT	1.74	2.85	0.6	1.86	-0.299	2.71	1.06	1.49	0.0813	0.512	1.37	2.78	0.0253	0.186	1.91	3.57	0.47	2.31	0.367	2.85
ATATGTAGGCTAAGGGTCATTCAGGTTGGTTCGC	3.79	3.76	1.84	3.73	1.39	6.17	10.2	8.9	9.28	9.65	5.51	6.21	1.21	1.43	2.35	4.78	1.76	4.17	0.917	3.36
ATCTCTAGGTAAAGCTCAGTGAAAGATCGATAGA	0.281	0.0459	-0.107	-0.256	0.358	0.297	0.103	0.333	0.3	0.095	2.67	1.38	0.778	0.893	0.544	-0.131	0.14	0.258	0.432	0.0103
CGAACTAGGTCAGAACACGACAGTGAAGGATGAT	1.16	0.462	-0.145	0.53	-0.0845	3.26	5.4	4.53	1.68	3.56	7.06	7.2	1.44	1.71	1.06	0.221	0.0475	0.721	0.743	2.84
TCTATTATTTGAAGGGCAACCGACGAGTCCGTTT	1.12	1.55	1.32	1.35	0.721	1.29	0.336	2.22	4.08	3.41	2.78	0.734	0.771	1.44	2.12	1.23	1.48	0.961	3.23	1.56
TATCGGAGGACACGAAAGGTCAGAGCTCGACATC	3.35	4.54	4.27	3.43	0.855	3.93	2.18	2.81	1.03	2.13	0.425	2.37	0.89	0.344	2.86	4.25	0.981	4.73	1.49	4.37
GCTATTAGTTGAAAGGGCAACCTAATGATTCTCG	0.451	0.673	0.238	1.08	-0.393	2.38	2.46	4.31	2.24	4.3	0.686	0.831	0.904	0.354	0.978	0.94	0.54	1.56	0.795	2.02
CCTTACGGGTGACGAGGTTATAGCACGACGAGCG	0.791	0.766	-0.00764	0.572	-0.569	2.24	1.89	1.82	-0.0114	1.22	1.91	2.65	0.21	-0.275	1.21	0.931	-0.0569	1.52	0.128	1.1
ATCGAAAGGTCGAGGTGACTATAGAGAAAGGGAA	4.61	3.47	0.0804	2.68	0.167	4.72	3.8	3.74	1.66	3.09	0.438	2.86	1.24	0.771	1.35	2.56	0.185	3.53	0.636	4.21
ATCGAAAGGTCGTGCGGTGAGTATACAGAAAGGC	5.34	4.25	0.222	3.12	1.5	4.84	3.25	3.58	1.04	2.23	0.148	1.68	0.719	0.4	3.06	3.2	0.322	3.75	0.484	3.7
CCGACTGGGGCAAGGTTACCATTACGCACAGCCA	0.0277	0.227	-0.221	0.492	-0.9	1.75	2.79	3.17	0.732	2.4	2.66	3.49	-0.296	-0.507	0.706	0.214	-0.376	0.792	0.0733	1.56
TCTAGTTGGTCAAAGGGCACACACTCGAAATGCG	1.38	1.56	0.344	1.48	0.0761	4.28	8.25	7.85	7.7	8.57	2.22	3.89	0.5	0.679	1.73	1.7	0.178	2.72	0.588	2.6
